Experimental data published in PubChem BioAssay AID1022 (Emory University Molecular Libraries Screening Center, 2008).
Screen size: about 220,000 compounds; about 3,300 (1.5%) were called active. This is one part of a sample in which actives are shown more often than they occur. A number with no mark means an inactive call.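 How the source made its calls: active means compounds that cut the protein-peptide binding signal by more than 50% relative to plate controls in a single-dose test; inactive means the rest.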

biological target: Induced myeloid leukemia cell differentiation protein Mcl-1 (Homo sapiens) (UniProt Q07820); assay: Mcl-1/Noxa binding inhibitors, primary screen, biochemical, TR-FRET, 1536-well (AID 1022); conditions: TR-FRET Mcl-1/Noxa peptide binding, 2 h; at 21.7 µM; active compounds read high;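 further: His-tagged Mcl-1 with rhodamine Noxa BH3 peptide and terbium anti-His antibody; 0% = Mcl-1 plus Noxa peptide wells and 100% = peptide-only wells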
Sequence (Q07820 whole entry, looked up): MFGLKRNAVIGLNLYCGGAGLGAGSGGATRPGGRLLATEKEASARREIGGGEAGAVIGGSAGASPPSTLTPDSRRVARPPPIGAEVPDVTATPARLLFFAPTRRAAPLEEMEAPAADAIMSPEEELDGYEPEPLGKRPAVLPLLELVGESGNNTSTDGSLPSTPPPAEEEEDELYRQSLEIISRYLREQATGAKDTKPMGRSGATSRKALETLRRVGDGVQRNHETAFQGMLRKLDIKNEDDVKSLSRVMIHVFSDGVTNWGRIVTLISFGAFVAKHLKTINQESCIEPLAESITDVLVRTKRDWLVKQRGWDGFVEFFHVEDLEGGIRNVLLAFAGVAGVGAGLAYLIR

Compound	inhibition
O=C(O)CCn1cc(C=C2C(=O)NC(=S)NC2=O)c(-c2cccc(Br)c2)n1	93.9% (active)
CCCCCCCCCCCCn1ccc(=N)cc1	2.41%
Cc1cc(/C=C2/C(=O)NC(=O)N(Cc3ccco3)C2=O)c(C)n1-c1ccc(C(=O)O)cc1	27.4%
CSc1ccc(C(=O)C2CCCN(Cc3ccn[nH]3)C2)cc1 (stereo not given)	16.2%
COc1cccc(N2C(=O)NC(=O)/C(=C\c3ccc([N+](=O)[O-])s3)C2=O)c1	59.7% (active)
CCCCC(=O)N/N=C/c1c(O)n(-c2ccccc2)c(=O)[nH]c1=O	-147%
O=C1NC(=O)N(c2ccccc2)C(=O)/C1=C/c1ccc([N+](=O)[O-])s1	45.5%
CN(C)CC1CCCCC1=O (stereo not given)	21.8%
CNC(=O)O/N=C(\N)Cc1csc2ccccc12	-19.1%
Cc1ccc(-n2c(O)c(C=NCC3CCCO3)c(=O)[nH]c2=O)c(C)c1 (stereo not given)	-16.8%
O=C1NC(=O)N(Cc2ccco2)C(=O)/C1=C\c1ccc(-c2ccc(F)cc2)o1	69.5% (active)
O=C1NC(=O)N(c2ccc(F)cc2)C(=O)/C1=C/c1ccc2c(c1)CCCN2Cc1ccccc1	67.7% (active)
O=C1NC(=O)N(Cc2ccco2)C(=O)/C1=C\c1cccn1CCOc1ccccc1	3.37%
c1cc2c(cc1[C@H]1OC[C@H]3[C@@H]1CO[C@@H]3c1ccc3c(c1)OCO3)OCO2	1.72%
Cc1cccc(N2C(=O)NC(=O)/C(=C\c3cnn(-c4ccccc4)c3)C2=O)c1	29.4%
Cc1c(C(=O)O)cccc1-n1c(C)cc(/C=C2\C(=O)NC(=O)N(c3ccc4c(c3)OCO4)C2=O)c1C	14.7%
O=c1[nH]c(=O)n(CCc2ccccc2)c(O)c1/C=N/N1CCOCC1	6.09%
CCOc1cccc(=NC2CCCCC2)c2c(C)[nH]c(C)c12	23.3%
O=C1NC(=O)N(CCc2ccc(F)cc2)C(=O)/C1=C/C=C/c1ccccc1	6.31%
COc1cccc(CN2CCCC(C(=O)c3ccccc3SC)C2)c1O (stereo not given)	16.2%
